Measured values as given in PubChem BioAssay.
Records with an inconclusive call do not appear. Active and inactive are the calls of the source.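 How the source made its calls, unless noted: active means normalized viability below 100% at a tested concentration; inactive means the rest.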

What was measured:
[1] = viability loss in pontine glioma line – cell-based, SU-DIPG-XVII, MIPE5.0, CellTiter-Glo, qHTS, dose response (AID 1347060; cut-off not given, nearly all actives have AC50 up to about 26 µM;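 on AC50: cells exposed to compound for 48 hours before viability readout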); details: CellTiter-Glo ATP luminescence
[2] = viability loss in pontine glioma line – cell-based, SU-DIPG-XIII, MIPE5.0, CellTiter-Glo, qHTS, dose response (AID 1347064; cut-off not given, nearly all actives have AC50 up to about 23 µM;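 on AC50: cells exposed to compound for 48 hours before the viability read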); details: CellTiter-Glo ATP luminescence
[3] = viability loss in pontine glioma line – cell-based, SU-DIPG-XXV, MIPE5.0, CellTiter-Glo, qHTS, dose response (AID 1347065; cut-off not given, nearly all actives have AC50 up to about 26 µM;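 further: cells exposed to compound for 48 hours before ATP readout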); details: CellTiter-Glo ATP luminescence
[4] = JHH-DIPG-1 glioma cell viability, MIPE5.0 library, CellTiter-Glo luminescence, qHTS (AID 1347067; cut-off not given, nearly all actives have AC50 up to about 26 µM;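 further: cells exposed to compound for 48 hours before readout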); details: JHH-DIPG-1 glioma viability, CellTiter-Glo ATP luminescence
[5] = growth inhibition of DIPG cells – cell-based, MIPE5.0 library, qHTS (AID 1347068; cut-off not given, nearly all actives have IC50 up to about 30 µM;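 on IC50: cells exposed to compound for 48 hours before viability readout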); details: SU-DIPG-XXV viability
[6] = viability loss with induced miR-34 in A549 – imaging, A549 dox-inducible miR-34, nuclei and caspase counts, primary screen (AID 1347080;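 active means compounds whose cell count with miR-34 switched on is under 0.7 times the count with it off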); details: A549 miR-34 inducible, Hoechst nuclei count, 48 h
[7] = MELAS cybrid and Rieske KO viability enhancers – cell-based, MELAS cybrids, Rieske KO mouse fibroblasts, CellTiter-Glo, primary screen (AID 1508586;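 active means mean z-score across replicates of 1.96 or higher in either the MELAS or the Rieske mutant cell line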;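 further: z relative to plate mean and SD of compound and empty wells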); details: low glucose
[8] = drug combination growth inhibition, ovarian cancer – cell-based, oncology-focused library, rucaparib conditional, profiling panel (AID 1508598); details: patient-derived ovarian cancer cells, CellTiter-Glo viability, 144 h, stronger effect = lower value
[9] = stronger effect = lower value, cell number ratio, induced over uninduced
[10] = measured here: relative caspase fold change +Dox/-Dox
[11] = measured here: total cells with miR-34 induction, stronger effect = lower value
[12] = measured here: total cells without miR-34 induction
[13] = MELAS cybrid survival, CellTiter-Glo 48 h, stronger effect = higher value
[14] = Rieske KO mouse fibroblast survival, CellTiter-Glo 72 h
[15] = at 0.000305 µM, OCI-C5x cells, with rucaparib 10 µM, 100% = cells with rucaparib alone
[16] = at 0.000305 µM, OCI-C5x cells, without rucaparib
[17] = at 0.000305 µM, OCI-P5x cells, with rucaparib 20 µM, 100% = cells with rucaparib alone
[18] = at 0.000305 µM, OCI-P5x cells, without rucaparib
[19] = at 0.00122 µM, OCI-C5x cells, with rucaparib 10 µM, 100% = cells with rucaparib alone
[20] = at 0.00122 µM, OCI-C5x cells, without rucaparib
[21] = at 0.00122 µM, OCI-P5x cells, with rucaparib 20 µM, 100% = cells with rucaparib alone
[22] = at 0.00122 µM, OCI-P5x cells, without rucaparib
[23] = at 0.00488 µM, OCI-C5x cells, with rucaparib 10 µM, 100% = cells with rucaparib alone
[24] = at 0.00488 µM, OCI-C5x cells, without rucaparib
[25] = at 0.00488 µM, OCI-P5x cells, with rucaparib 20 µM, 100% = cells with rucaparib alone
[26] = at 0.00488 µM, OCI-P5x cells, without rucaparib
[27] = at 0.0195 µM, OCI-C5x cells, with rucaparib 10 µM, 100% = cells with rucaparib alone
[28] = at 0.0195 µM, OCI-C5x cells, without rucaparib
[29] = at 0.0195 µM, OCI-P5x cells, with rucaparib 20 µM, 100% = cells with rucaparib alone
[30] = at 0.0195 µM, OCI-P5x cells, without rucaparib
[31] = at 0.0781 µM, OCI-C5x cells, with rucaparib 10 µM, 100% = cells with rucaparib alone
[32] = at 0.0781 µM, OCI-C5x cells, without rucaparib
[33] = at 0.0781 µM, OCI-P5x cells, with rucaparib 20 µM, 100% = cells with rucaparib alone
[34] = at 0.0781 µM, OCI-P5x cells, without rucaparib
[35] = at 0.313 µM, OCI-C5x cells, with rucaparib 10 µM, 100% = cells with rucaparib alone
[36] = at 0.313 µM, OCI-C5x cells, without rucaparib
[37] = at 0.313 µM, OCI-P5x cells, with rucaparib 20 µM, 100% = cells with rucaparib alone
[38] = at 0.313 µM, OCI-P5x cells, without rucaparib
[39] = at 1.25 µM, OCI-C5x cells, with rucaparib 10 µM, 100% = cells with rucaparib alone
[40] = at 1.25 µM, OCI-C5x cells, without rucaparib
[41] = at 1.25 µM, OCI-P5x cells, with rucaparib 20 µM, 100% = cells with rucaparib alone
[42] = at 1.25 µM, OCI-P5x cells, without rucaparib
[43] = at 5 µM, OCI-C5x cells, with rucaparib 10 µM, 100% = cells with rucaparib alone
[44] = at 5 µM, OCI-C5x cells, without rucaparib
[45] = at 5 µM, OCI-P5x cells, with rucaparib 20 µM, 100% = cells with rucaparib alone
[46] = at 5 µM, OCI-P5x cells, without rucaparib

In the case of `COc1cc(Nc2nc3ccccc3nc2NS(=O)(=O)c2ccc(NC(=O)c3ccc(C)c(OC)c3)cc2)cc(OC)c1`, the outcome [1] was “inactive”, the outcome [2] was “inactive” and the outcome [3] was “inactive”. The outcome [4] was “inactive”, the outcome [5] was “inactive” and the fold change [6, 9] was 0.923 (inactive). For the same compound, the fold change [6, 10] was 1.03, the cell count [6, 11] was 7550 and the cell count [6, 12] was 8180. The z-score [7, 13] was -0.401 (inactive), the z-score [7, 14] was 0.479 and the viability [8, 15] was 98.9% (active). The viability [8, 16] was 109% (inactive), the viability [8, 17] was 91.1% (active) and the viability [8, 18] was 95.8% (active). For the same compound, the viability [8, 19] was 114% (inactive), the viability [8, 20] was 112% (inactive) and the viability [8, 21] was 104% (inactive). The viability [8, 22] was 98.9% (active), the viability [8, 23] was 110% (inactive) and the viability [8, 24] was 112% (inactive). For the same compound, the viability [8, 25] was 103% (inactive), the viability [8, 26] was 101% (inactive) and the viability [8, 27] was 106% (inactive). The viability [8, 28] was 109% (inactive), the viability [8, 29] was 101% (inactive) and the viability [8, 30] was 107% (inactive). For the same compound, the viability [8, 31] was 118% (inactive), the viability [8, 32] was 114% (inactive) and the viability [8, 33] was 109% (inactive). The viability [8, 34] was 108% (inactive), the viability [8, 35] was 108% (inactive) and the viability [8, 36] was 116% (inactive). For the same compound, the viability [8, 37] was 107% (inactive), the viability [8, 38] was 104% (inactive) and the viability [8, 39] was 106% (inactive). The viability [8, 40] was 120% (inactive), the viability [8, 41] was 90.5% (active) and the viability [8, 42] was 108% (inactive). For the same compound, the viability [8, 43] was 111% (inactive), the viability [8, 44] was 121% (inactive) and the viability [8, 45] was 92.1% (active). For the same compound, the viability [8, 46] was 111% (inactive).

In the case of `c1ccc2c(-c3cnn4cc(-c5ccc(N6CCNCC6)cc5)cnc34)ccnc2c1`, the AC50 [1] was 3.32 µM (active), the AC50 [2] was 5.25 µM (active) and the AC50 [3] was 2.63 µM (active). For the same compound, the AC50 [4] was 2.63 µM (active) and the IC50 [5] was 5.9 µM (active).

For `COc1nc(N)nc2c1ncn2C1OC(CO)C(O)C1O` (configuration not stated), the outcome [1] was “inactive”, the outcome [2] was “inactive” and the outcome [3] was “inactive”. The outcome [4] was “inactive”, the outcome [5] was “inactive” and the fold change [6, 9] was 0.895 (inactive). The fold change [6, 10] was 0.879, the cell count [6, 11] was 6660 and the cell count [6, 12] was 7440. The z-score [7, 13] was -0.422 (inactive) and the z-score [7, 14] was -0.253.

For `C=CC(=O)Nc1cc(Nc2nccc(-c3cn(C)c4ccccc34)n2)c(OC)cc1N(C)CCN(C)C`, the AC50 [1] was 2.95 µM (active), the AC50 [2] was 7.42 µM (active) and the AC50 [3] was 3.72 µM (active). The AC50 [4] was 2.63 µM (active), the IC50 [5] was 9.34 µM (active) and the fold change [6, 9] was 0.975 (inactive). It also gave a fold change [6, 10] of 0.432, a cell count [6, 11] of 2760 and a cell count [6, 12] of 2830. For the same compound, the z-score [7, 13] was -0.292 (inactive), the z-score [7, 14] was 1.23 and the viability [8, 15] was 110% (inactive). For the same compound, the viability [8, 16] was 114% (inactive), the viability [8, 17] was 95.5% (active) and the viability [8, 18] was 94.3% (active). The viability [8, 19] was 106% (inactive), the viability [8, 20] was 108% (inactive) and the viability [8, 21] was 103% (inactive). For the same compound, the viability [8, 22] was 103% (inactive), the viability [8, 23] was 120% (inactive) and the viability [8, 24] was 120% (inactive). For the same compound, the viability [8, 25] was 103% (inactive), the viability [8, 26] was 106% (inactive) and the viability [8, 27] was 127% (inactive). For the same compound, the viability [8, 28] was 118% (inactive), the viability [8, 29] was 108% (inactive) and the viability [8, 30] was 106% (inactive). For the same compound, the viability [8, 31] was 133% (inactive), the viability [8, 32] was 132% (inactive) and the viability [8, 33] was 105% (inactive). For the same compound, the viability [8, 34] was 107% (inactive), the viability [8, 35] was 158% (inactive) and the viability [8, 36] was 170% (inactive). For the same compound, the viability [8, 37] was 108% (inactive), the viability [8, 38] was 108% (inactive) and the viability [8, 39] was 147% (inactive). For the same compound, the viability [8, 40] was 173% (inactive), the viability [8, 41] was 91.6% (active) and the viability [8, 42] was 91.7% (active). The viability [8, 43] was 2.67% (active), the viability [8, 44] was 3.48% (active) and the viability [8, 45] was 8.99% (active). For the same compound, the viability [8, 46] was 78.5% (active).
